High-throughput results deposited in PubChem by several laboratories.
PfHsp90 set2 – growth inhibition of PfHsp90-expressing yeast, primary screen, antimalarial PfHsp90 inhibitor project, S. cerevisiae, BacTiter-Glo luminescence, single point, set 2; BacTiter-Glo ATP, 48 h; yeast lacking PDR1 and PDR3 efflux regulators; inhibition, % at 9.4 µM; 310,000 compounds, 0.32% hits; AID 504621, 2011;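 active = every replicate shows inhibition above about 80%, whatever the replicate mean, limit read from the data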;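 also: 0% = DMSO neutral controls and 100% = 20 µM radicicol positive controls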
TIM10 inh – growth inhibitors of isogenic TIM10 control yeast, primary screen, counter-screen for tim10-1 yeast inhibitor project, luminescence, uHTS; 330,000 compounds, 1.4% hits; inhibition, % at 10 µM; S. cerevisiae TIM10 strain growth, BacTiter-Glo luminescence, 24 h;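 active = inhibition of 40% or more at the single tested concentration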;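 also: wild-type TIM10 isogenic control strain grown at permissive 25 °C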
tim23-1 inh – growth inhibitors of tim23-1 mutant yeast, primary screen, luminescence, uHTS; S. cerevisiae tim23-1 growth, BacTiter-Glo luminescence, 24 h; inhibition, % at 20 µM; 330,000 compounds, 1.3% hits;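 active = growth inhibition of the mutant yeast at or above 50%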;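 also: temperature-sensitive mutant grown at 25 °C; plate controls were DMSO-treated mutant yeast for no effect and medium wells lacking yeast for full effect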
tim10-1 inh – growth inhibitors of tim10-1 mutant yeast, primary screen, luminescence, uHTS; 330,000 compounds, 2.2% hits; inhibition, % at 20 µM; S. cerevisiae tim10-1 ts strain growth, BacTiter-Glo, 24 h;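 active = inhibition of at least 40%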;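 also: mutant grown at 25 °C; 0% = DMSO wells with yeast and 100% = wells holding no yeast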
NLRP3 yeast inh – NALP3 inflammasome inhibitors in reconstituted yeast, primary screen, luminescence, uHTS | Yeast reconstituted NLRP3/ASC/caspase-1, beta-gal luminescence, 24 h | inhibition, % at 10 µM | 330,000 compounds, 0.39% hits | AID 2825, 2010;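 active = inhibition of 50% or more; inactive = inhibition below 50%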;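 also: plate controls were induced DMSO wells for no effect and uninduced yeast grown without galactose for full effect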
SKKanGAS inh – S. pyogenes SKKanGAS growth inhibitors in kanamycin, primary screen, streptokinase expression inhibitor project, SKKanGAS strain, BacTiter-Glo luminescence | 6 h | inhibition, % at 7.5 µM | 300,000 compounds, 1.3% hits | AID 1662, 2009;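 active = mean replicate score, as percent of positive control median, at least 50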;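 also: strain carries kanamycin resistance gene driven by streptokinase promoter and grows in 40 µg/ml kanamycin; loss of luminescence reflects streptokinase promoter inhibition or plain growth inhibition; 0% = median of DMSO wells and 100% = positive control at its reference dose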
TIM10 conf – growth inhibitors of wild-type TIM10 yeast, confirmation, counter-screen for tim10-1 synthetic lethality project, single concentration, luminescence, S. cerevisiae; shares compounds with TIM10 inh; S. cerevisiae tim10 strain growth, BacTiter-Glo luminescence, 24 h; inhibition, % at 10 µM; 4,600 compounds, 63% hits; AID 463215, 2010;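 active = inhibition of yeast growth at or above a set limit in either of two replicates at 10 µM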;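 also: this counterscreen used the strain with wild-type TIM10; 0% = yeast with DMSO and 100% = medium wells lacking yeast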
tim23-1 conf – tim23-1 mutant yeast growth inhibitors, confirmation, luminescence, single concentration; shares compounds with tim23-1 inh; 4,400 compounds, 83% hits; AID 463218, 2010; S. cerevisiae tim23-1 growth, BacTiter-Glo luminescence, 24 h; inhibition, % at 20 µM;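 active = inhibition above about 39% in either of two replicate wells at 20 µM, limit read from the data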;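 also: temperature-sensitive tim23-1 mutant grown at 25 °C; 0% = DMSO wells with yeast and 100% = medium wells without yeast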
* marks the source's active call; other numbers are inactive results. A selection: hits, their analogues and other compounds. The true share with any hit is near 4.5%.

Screening O=C(Nc1ccc2nc(-c3ccc(Br)o3)[nH]c2c1)c1cccs1 returned TIM10 inh 38, tim23-1 inh 73*, tim10-1 inh 18, NLRP3 yeast inh 40, SKKanGAS inh 12 and tim23-1 conf 72*.
Screening O=C(N1CCc2cc(S(=O)(=O)NC[C@H]3O[C@@H](n4ccc(=O)[nH]c4=O)[C@H](O)[C@@H]3O)ccc2C1)C(F)(F)F returned PfHsp90 set2 -17.
Screening COc1ccc(S(=O)(=O)Nc2cccc3c2O[C@H](CN(C)C)[C@@H](C)CN([C@H](C)CO)C3=O)cc1 returned PfHsp90 set2 -1, TIM10 inh 4, tim23-1 inh 9, tim10-1 inh 15 and NLRP3 yeast inh 8.
Screening O/N=C/c1ccccc1OCc1ccc(Cl)cc1 returned PfHsp90 set2 -10, TIM10 inh 42*, tim23-1 inh 52*, tim10-1 inh 23, NLRP3 yeast inh 23, SKKanGAS inh 8, TIM10 conf -27 and tim23-1 conf 59*.
Cc1ccc(CC(=O)O/N=C(\N)c2cccc([N+](=O)[O-])c2)cc1 was read as PfHsp90 set2 -18, TIM10 inh 16, tim23-1 inh 18, tim10-1 inh 27, NLRP3 yeast inh 7 and SKKanGAS inh -3.
For Cc1ccc(-n2c(-c3ccc(Cl)cc3)n[nH]c2=S)c(C)c1 the results were PfHsp90 set2 -16, TIM10 inh 47*, tim23-1 inh 55*, tim10-1 inh 24, NLRP3 yeast inh 1, SKKanGAS inh -4, TIM10 conf 49* and tim23-1 conf 42*.
For CCOc1nc(-c2ccncc2)nc2ccccc12 the results were PfHsp90 set2 -40, TIM10 inh 58*, tim23-1 inh 57*, tim10-1 inh 29, NLRP3 yeast inh 42, SKKanGAS inh -13, TIM10 conf 44* and tim23-1 conf 54*.
Screening CC1CCCC(C)N1C(=O)COC(=O)c1c[nH]c2ccccc12 (configuration not stated) returned PfHsp90 set2 -2, TIM10 inh 16, tim23-1 inh 39, tim10-1 inh 14 and NLRP3 yeast inh 7.
CC(=O)Nc1sc(N/N=C/c2ccccc2)nc1-c1ccc(C)cc1 was read as PfHsp90 set2 -3, TIM10 inh 24, tim23-1 inh 28, tim10-1 inh 26, NLRP3 yeast inh 29 and SKKanGAS inh 4.
O=C(OCC1CCNCC1)c1ccc(F)cc1 was read as PfHsp90 set2 -46.
For Cc1ccc2c(c1)C(=O)C(=O)N2CC(=O)OC(C)C the results were PfHsp90 set2 15, TIM10 inh 6, tim23-1 inh 15, tim10-1 inh 19, NLRP3 yeast inh 7 and SKKanGAS inh -2.
`O=[N+]([O-])c1ccccc1Nc1nc(-c2cccnc2)cs1` gave PfHsp90 set2 -4, TIM10 inh 1, tim23-1 inh 14, tim10-1 inh -40, NLRP3 yeast inh 24 and SKKanGAS inh -6.
`Cc1ccc(C(=O)O/N=C(\N)Cc2ccc([N+](=O)[O-])cc2)c(Cl)c1` gave PfHsp90 set2 0, TIM10 inh 89*, tim23-1 inh 88*, tim10-1 inh -2, NLRP3 yeast inh 21, SKKanGAS inh -8, TIM10 conf 96* and tim23-1 conf 65*.
Cn1c(/C(C#N)=C/c2ccncc2)nc2ccccc21 was read as PfHsp90 set2 -25, TIM10 inh 46*, tim23-1 inh 68*, tim10-1 inh 35, NLRP3 yeast inh -14, TIM10 conf 19 and tim23-1 conf 63*.
CCOC(=O)C1CCCN(S(=O)(=O)Cc2ccc(Cl)cc2)C1 (configuration not stated) was read as PfHsp90 set2 17, TIM10 inh -10, tim23-1 inh 14, tim10-1 inh -2, NLRP3 yeast inh 8 and SKKanGAS inh -1.
`N#CC1C(=O)c2ccccc2C1c1ccccc1` (configuration not stated) gave PfHsp90 set2 75.
O=C(Nc1ccc(N2CCCC2)c(Cl)c1)c1cccs1 was read as PfHsp90 set2 -10, TIM10 inh 45*, tim23-1 inh 50*, tim10-1 inh 28, NLRP3 yeast inh 35, SKKanGAS inh -8, TIM10 conf 34* and tim23-1 conf 55*.
`CC(c1ccccc1)N1CCn2c(nc3cc(NC(=O)c4cccs4)ccc32)C1` (configuration not stated) gave PfHsp90 set2 12, TIM10 inh 44*, tim23-1 inh 53*, tim10-1 inh 24, NLRP3 yeast inh 16, SKKanGAS inh -7, TIM10 conf 32* and tim23-1 conf 64*.
`O=C(COc1ccccc1)Nc1nnc(-c2ccccc2)o1` gave PfHsp90 set2 -13, TIM10 inh 19, tim23-1 inh 23, tim10-1 inh 15, NLRP3 yeast inh -2 and SKKanGAS inh 4.
For Cc1occc1C(=O)Nc1cccc(Cl)c1Cl the results were PfHsp90 set2 -19, TIM10 inh -8, tim23-1 inh -1, tim10-1 inh -12, NLRP3 yeast inh 8 and SKKanGAS inh -6.
Screening Cc1ccc(/C=N/NC(=O)c2ccc3ccccc3c2)s1 returned PfHsp90 set2 1, TIM10 inh 41*, tim23-1 inh 68*, tim10-1 inh -2, NLRP3 yeast inh 46, SKKanGAS inh -1, TIM10 conf 32* and tim23-1 conf 73*.
